A selection: hits, their analogues and other compounds. The true share with any hit is near 10%.
MCF10A rereplic: DNA re-replication induction in MCF 10a cells. MCF 10A DNA re-replication, Hoechst nuclear intensity, 48 h. Potency, µM (top dose mostly 46.1 µM), actives largely listed as activators. 2.9% of 350,000 active. AID 624296; note: nearly all actives have a fitted effect of over 50% in size
KB-3-1 tox: KB-3-1 parental cell cytotoxicity; KB-3-1 viability, CellTiter-Glo ATP luminescence, 72 h; Potency, µM (series often up to 46.1 µM), actives largely listed as cytotoxic; 1.4% of 400,000 active; note: nearly all actives have a fitted effect of over 60% in size
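Cells are dispensed, compounds pinned in, plates held at 37 °C for 72 h, then CellTiter-Glo is added and luminescence read after 10 minutes. Cell line: parental KB-3-1 in phenol-red-free DMEM, 10% FBS.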
SW480 rerep: induces DNA re-replication in SW480 colon adenocarcinoma cells; SW480 DNA re-replication, Hoechst DNA content imaging, 48 h; Potency, µM (titrated, usually from 46.1 µM), usual class: activators; 1.8% of 340,000 active; AID 624297; note: nearly all actives have a fitted effect of over 55% in size
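Treated cells incubate 48 hr (37 C, 5% CO2), are stained 40 min with Hoechst, and nuclear fluorescence is enumerated; a rise in nuclei with high DNA signal marks re-replication.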
VP16 counter: counter-screen for ROR gamma inhibitors: Gal4-VP16 reporter. 3.5% of 310,000 active. Drosophila S2 Gal4-VP16 UAS-luciferase, luminescence, 20 h. Potency, µM (highest dose often 53.6 µM), usual class: inhibitors;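 note: Gal4-VP16 expression switched on by copper sulfate through the metallothionein promoter; nearly all actives have a fitted effect of over 50% in size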
KB-V1 cytotox: kills drug-selected multidrug resistant KB-V1 cells; KB-V1 MDR cells viability, CellTiter-Glo, 72 h; Potency, µM (series often up to 46.1 µM), usual class: cytotoxic; 3.4% of 400,000 active; note: nearly all actives have a fitted effect of over 60% in size
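In this primary screen, KB-V1 cells overexpressing P-gp are incubated with library compounds (lowest to highest concentration) for 72 h at 37 degrees C before a luminescent ATP viability read.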
RORg inh: ROR gamma (mouse) transcription inhibition. P51450. Drosophila S2 Gal4-RORgamma UAS-luciferase reporter, 20 h. Potency, µM (doses to about 53.6 µM), hits mostly inhibitors. 5.4% of 310,000 active. AID 2551; note: nearly all actives have a fitted effect of over 60% in size
Target sequence (P51450 whole entry, looked up, the tested form may be a part): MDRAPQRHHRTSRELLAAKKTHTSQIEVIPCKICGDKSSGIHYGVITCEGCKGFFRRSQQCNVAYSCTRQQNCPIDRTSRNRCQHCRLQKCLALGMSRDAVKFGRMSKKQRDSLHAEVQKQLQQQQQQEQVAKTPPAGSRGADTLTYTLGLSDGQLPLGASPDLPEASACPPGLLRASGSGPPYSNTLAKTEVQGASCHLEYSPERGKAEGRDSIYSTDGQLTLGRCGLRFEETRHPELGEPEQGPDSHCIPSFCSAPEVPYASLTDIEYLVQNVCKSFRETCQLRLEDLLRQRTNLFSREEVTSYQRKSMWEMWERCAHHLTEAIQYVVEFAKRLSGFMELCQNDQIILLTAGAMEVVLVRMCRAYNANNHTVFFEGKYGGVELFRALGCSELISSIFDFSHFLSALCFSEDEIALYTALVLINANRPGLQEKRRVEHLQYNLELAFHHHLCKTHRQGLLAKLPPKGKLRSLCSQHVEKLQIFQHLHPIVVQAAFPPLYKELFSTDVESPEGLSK
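Drosophila Schneider cells stably carrying a metallothionein-driven Gal4 DBD–ROR gamma fusion and a UAS-Photinus luciferase reporter were exposed to compound for 1 hr, then induced with copper sulfate (700 uM final) for 20 hr at ambient temperature before luminescence reading.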
Each line names hits and unclear results; the compound was inactive in the other large screens; ! = not confirmed by another sample. Calls come from the whole dose curve; as a rule, active = well fitted curve in the direction sought with a large enough effect; inconclusive = small, poorly fitted or top-dose-only effect, or another doubt; inactive = no such curve, though single readings can be large; an effect the other way counts as inactive or inconclusive.

COc1ccc(-n2c(=O)c3ccccc3n(CC(=O)c3ccccc3)c2=O)cc1OC	none
COc1ccc(/C=N/NC(=O)c2ccccc2O)cc1Cn1cc(Cl)cn1	VP16 counter 14.1µM, RORg inh 6.31µM
O=c1c2sc3nc(N4CCOCC4)c4c(c3c2ncn1CCc1ccccc1)CCCC4	MCF10A rereplic inconclusive, KB-V1 cytotox 2.3µM
O=C(Nc1ccc(-c2nc3ccccc3o2)cc1)C1CCCO1 (configuration not stated)	KB-3-1 tox inconclusive, VP16 counter inconclusive, KB-V1 cytotox 10.3µM
CCCN(C(=O)CCc1nc(-c2ccccc2F)no1)c1ccc(CC)cc1	KB-V1 cytotox inconclusive (no result: MCF10A rereplic, SW480 rerep, VP16 counter, RORg inh)
Cc1ccc(NC(=O)COc2ccccc2)c(NC(=O)c2ccccc2C)c1	SW480 rerep inconclusive, KB-V1 cytotox 5.8µM (no result: VP16 counter, RORg inh)
CCc1ccc(C(=O)Nc2ccc(OC)c(S(=O)(=O)N3CCOCC3)c2)cc1	KB-V1 cytotox 9.2µM
Nc1nc(CN2CCN(c3ccccc3F)CC2)nc(N2CCCc3ccccc32)n1	MCF10A rereplic inconclusive, VP16 counter inconclusive, RORg inh 11µM
COc1ccc2c(c1)C(=O)CC2	none (no result: MCF10A rereplic, SW480 rerep, VP16 counter, RORg inh)
COc1cc2c(cc1OC)C1O[C@](CCCCN3C(=O)c4ccccc4C3=O)(C2)Oc2c1c(=O)oc1ccccc21	none (no result: MCF10A rereplic, KB-3-1 tox, SW480 rerep, KB-V1 cytotox)
Cc1cc(Nc2cccc([N+](=O)[O-])c2)c2ccccc2n1	MCF10A rereplic inconclusive, KB-V1 cytotox inconclusive
Cc1cc2ccc(C)c(C)c2nc1SCC(=O)c1cccs1	MCF10A rereplic inconclusive, KB-3-1 tox inconclusive, KB-V1 cytotox 15µM
Oc1ccc2ccccc2c1CN1CCN(c2ccccc2)CC1	KB-V1 cytotox inconclusive
Nc1c(C(=O)Nc2ccc3c(c2)OCCO3)nnn1Cc1cccc(Cl)c1	MCF10A rereplic inconclusive, KB-3-1 tox 16.4µM (no result: VP16 counter, RORg inh)
Cc1ccc(C)c(NCc2n[nH]c(=S)n2-c2ccccc2)c1	none
c1cc(-c2nnc3n2CCCCC3)ccn1	none
O=C(Oc1c(Cl)cc(Cl)c2cccnc12)c1cccs1	MCF10A rereplic 6.5µM, KB-3-1 tox inconclusive, SW480 rerep inconclusive, VP16 counter 1µM, KB-V1 cytotox inconclusive, RORg inh 0.63µM
Cc1ccc(C)c(N2CCN(C(=O)CCNC(=O)Cn3ccc4ccccc4c3=O)CC2)c1	KB-V1 cytotox 6.51µM
CNc1oc(-c2ccc(COc3ccc(C)cc3)o2)nc1C#N	none (no result: MCF10A rereplic, SW480 rerep, VP16 counter, RORg inh)
COc1ccc(S(=O)(=O)N(C(=O)c2ccco2)c2cc3sc(=O)oc3c3ccccc23)cc1	MCF10A rereplic 18µM, KB-3-1 tox inconclusive, SW480 rerep inconclusive, VP16 counter inconclusive, RORg inh inconclusive
CCn1c(C)nc2cc(C(=O)N/N=C/c3ccccc3C)ccc21	VP16 counter inconclusive, RORg inh inconclusive
COc1ccc(NC(=O)Cc2coc3cc(C)cc(C)c23)c(OC)c1	none (no result: MCF10A rereplic, SW480 rerep, VP16 counter, RORg inh)
Cc1cc(C)nc(NC(=O)/C=C/c2ccccc2Cl)c1	KB-V1 cytotox inconclusive, RORg inh inconclusive
O=C(Nc1ccc2nc3n(c(=O)c2c1)CCCCC3)c1ccccc1[N+](=O)[O-]	KB-V1 cytotox inconclusive
O=C(NC(=S)N1CCN(c2ccc(C(F)(F)F)cc2[N+](=O)[O-])CC1)c1cccs1	MCF10A rereplic inconclusive, VP16 counter inconclusive, KB-V1 cytotox 15µM, RORg inh 0.11µM
Cc1cc(Nc2ccc(C)c(Cl)c2)n2nc(Cc3ccccc3)nc2n1	none (no result: MCF10A rereplic, SW480 rerep, VP16 counter, RORg inh)
CC(CNC(=O)c1cnn(-c2ccc(F)cc2)c1-n1cccc1)c1ccccc1 (configuration not stated)	KB-3-1 tox inconclusive, KB-V1 cytotox 21µM (no result: MCF10A rereplic, SW480 rerep, VP16 counter, RORg inh)
Cc1cc[n+](CCC2CCCCC2)cc1	KB-3-1 tox 21µM (no result: MCF10A rereplic, SW480 rerep, VP16 counter, RORg inh)
COc1cc(N=C2C(=O)N3c4c(cccc42)C(C)=CC3(C)C)cc(OC)c1	SW480 rerep 21µM, KB-V1 cytotox inconclusive
CCOC(=O)[C@]12CCC=C1N(CCC1=CCCCC1)C(=O)[C@H](CC(=O)NCC1CCCCC1)C2	KB-V1 cytotox inconclusive (no result: MCF10A rereplic, SW480 rerep, VP16 counter, RORg inh)
O=c1c(S(=O)(=O)c2ccccc2)cn(Cc2ccccc2)c2cc(N3CCOCC3)c(F)cc12	none (no result: MCF10A rereplic, SW480 rerep, VP16 counter, RORg inh)
CC(=O)COc1ccc2c(c1C)O/C(=C\c1ccco1)C2=O	RORg inh 10µM
Cc1ccc(NC(=O)C2=C(C(=O)O)CCCC2)cc1F	none
Cn1c(-c2ccc(Br)o2)nc2ccccc21	KB-3-1 tox 26µM!, KB-V1 cytotox inconclusive
c1ccc(-c2cc3c(ccc4nonc43)nn2)cc1	none
COc1cccc(OC)c1C(=O)Nc1nc(-c2ccccc2)cs1	none
Cc1ccc(/C=N/NC(=O)c2csc(C)c2)o1	none
O=C(CN1C(=O)COc2ccc(S(=O)(=O)N3CCOCC3)cc21)N1CCN(c2ccccc2)CC1	none (no result: MCF10A rereplic, SW480 rerep, VP16 counter, RORg inh)
Cc1cccc(OCCn2c(NC(=O)c3ccco3)nc3ccccc32)c1	KB-3-1 tox inconclusive, SW480 rerep inconclusive, VP16 counter 2µM, KB-V1 cytotox 2.31µM, RORg inh 1.41µM
COc1ccc(S(=O)(=O)Nc2cccc3c2O[C@H](CN(C)S(=O)(=O)c2ccccc2)[C@@H](C)CN([C@H](C)CO)C3=O)cc1	SW480 rerep 0.82µM, KB-V1 cytotox inconclusive (no result: VP16 counter, RORg inh)
CCn1c(SCC(=O)N(C)C)nc2cc(S(=O)(=O)N3CCCCC3)ccc21	KB-V1 cytotox 21µM (no result: VP16 counter, RORg inh)
CC[C@H](C)[C@H](NC(=O)CNC(=O)[C@H](CCCNC(=N)N)NC(=O)[C@H](CO)NC(=O)[C@H](C)NC(=O)[C@H](Cc1ccc(O)cc1)NC(=O)[C@H](Cc1c[nH]c2ccccc12)NC(=O)[C@H](C)NC(=O)[C@@H]1CCCN1C(=O)[C@H](CC(N)=O)NC(=O)[C@@H](NC(=O)[C@H](CC(=O)O)NC(=O)[C@@H]1CCCN1C(=O)[C@@H](NC(=O)[C@H](CCCNC(=N)N)NC(=O)[C@@H](NC(=O)[C@H](CCC(=O)O)NC(=O)[C@H](CCSC)NC(=O)[C@H](CO)NC(=O)[C@H](Cc1cnc[nH]1)NC(=O)[C@H](CCCNC(=N)N)NC(=O)[C@H](Cc1cnc[nH]1)NC(=O)[C@@H](NC(=O)[C@H](CCCNC(=N)N)NC(=O)[C@@H](N)CO)[C@@H](C)O)[C@@H](C)CC)[C@@H](C)O)[C@@H](C)CC)C(=O)N[C@@H](CCCNC(=N)N)C(=O)N1CCC[C@H]1C(=O)N[C@H](C(=O)NCC(=O)N[C@@H](CCCNC(=N)N)C(=O)N[C@@H](Cc1ccccc1)C(N)=O)C(C)C	none (no result: MCF10A rereplic, KB-3-1 tox, SW480 rerep, KB-V1 cytotox)
O=C(Nc1cccc(-c2cccc(F)c2)c1)C1CCN(Cc2ccc(CO)o2)CC1	KB-3-1 tox inconclusive, SW480 rerep 16µM
COc1ccc(/C=C/C(=O)NC(=S)NCC2CCCO2)cc1 (configuration not stated)	RORg inh 1µM
O=C(CSc1nc2ccccc2c(=O)n1CCC(=O)N1CCCCC1)NCc1ccccc1	KB-V1 cytotox 2.06µM, RORg inh inconclusive

Screening results: PubChem, National Center for Advancing Translational Sciences (NCATS)
